Assay results: PubChem BioAssay AID1159580 (chemical genetic matrix, 2015)
The whole screen tested about 5,500 compounds, of which about 2,000 (36%) were called active. Not shown: some 18% with an inconclusive outcome. Rule as the data show it: active = normalized growth mostly below about 0.91 (no sharp cut-off); inconclusive = no clear call, values can overlap the other calls; inactive = mostly above about 0.92. This is one part of the list.

Experiment: chemical genetic growth profiling, strain panel (AID 1159580);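 also: tested at 20 µM; growth read once vehicle control cultures reached saturation at 30 °C; 1 = growth at the plate median or of vehicle wells; lower values mean less growth of the strain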
Conditions: S. cerevisiae deletion strains, growth OD

Measured: normalized growth

O=[N+]([O-])c1cc(Br)cnc1Sc1nnc(SCC2CC2)s1
active: locus YDL214C, strain PRR2, active compounds read low 0.458 | locus YER123W, strain YCK3, active compounds read low 0.529 | locus YFR019W, strain FAB1, active compounds read low 0.721 | locus YGR092W, strain DBF2, active compounds read low 0.484 | locus YHR030C, strain SLT2, active compounds read low 0.197 | locus YHR079C, strain IRE1, active compounds read low 0.418 | locus YJL095W, strain BCK1, active compounds read low 0.35 | locus YJL157C, strain FAR1, active compounds read low 0.533 | locus YJR066W, strain TOR1 (second series), active compounds read low 0.531 | locus YKL048C, strain ELM1, active compounds read low 0.778 | locus YKL067W, strain YNK1, active compounds read low 0.39 | locus YKL101W, strain HSL1, active compounds read low 0.542 | locus YLR113W, strain HOG1, active compounds read low 0.554 | locus YLR133W, strain CKI1, active compounds read low 0.574 | locus YML070W, strain DAK1, active compounds read low 0.465 | locus YMR205C, strain PFK2 (second series), active compounds read low 0.387 | locus YNL020C, strain ARK1, active compounds read low 0.418 | locus YNL183C, strain NPR1, active compounds read low 0.351 | locus YNL307C, strain MCK1 (second series), active compounds read low 0.556 | locus YOL136C, strain PFK27, active compounds read low 0.633 | locus YOR061W, strain CKA2, active compounds read low 0.174 | locus YOR231W, strain MKK1, active compounds read low 0.333 | locus YPL031C, strain PHO85, active compounds read low 0.55 | locus YPL153C, strain RAD53, active compounds read low 0.629 | locus YPL256C, strain CLN2, active compounds read low 0.515
inactive: locus YAR019C, strain CDC15, active compounds read low 0.928 | locus YBL105C, strain PKC1, active compounds read low 0.96 | locus YBR135W, strain CKS1, active compounds read low 0.932 | locus YBR136W, strain MEC1, active compounds read low 0.959 | locus YBR160W, strain CDC28, active compounds read low 0.953 | locus YDL017W, strain CDC7, active compounds read low 0.961 | locus YDL028C, strain MPS1, active compounds read low 0.935 | locus YDL101C, strain DUN1, active compounds read low 0.965 | locus YDL108W, strain KIN28, active compounds read low 0.952 | locus YDL132W, strain cdc53, active compounds read low 0.936 | locus YDR052C, strain DBF4, active compounds read low 0.964 | locus YDR054C, strain cdc34, active compounds read low 0.947 | locus YDR226W, strain ADK1, active compounds read low 0.927 | locus YDR477W, strain SNF1, active compounds read low 0.767 | locus YER133W, strain GLC7, active compounds read low 0.762 | locus YFL009W, strain cdc4, active compounds read low 0.93 | locus YFL029C, strain CAK1, active compounds read low 0.943 | locus YFR003C, strain YPI1, active compounds read low 0.962 | locus YFR028C, strain CDC14, active compounds read low 0.943 | locus YGR040W, strain KSS1, active compounds read low 0.771 | locus YGR052W, strain FMP48, active compounds read low 0.7 | locus YHR082C, strain KSP1, active compounds read low 0.707 | locus YHR205W, strain SCH9, active compounds read low 0.609 | locus YIL147C, strain SLN1, active compounds read low 0.952 | locus YJL128C, strain PBS2, active compounds read low 0.948 | locus YJR016C, strain ILV3, active compounds read low 0.944 | locus YJR066W, strain TOR1, active compounds read low 0.621 | locus YKL193C, strain SDS22, active compounds read low 0.935 | locus YKL203C, strain TOR2, active compounds read low 0.872 | locus YLR403W, strain SFP1, active compounds read low 0.754 | locus YMR001C, strain CDC5, active compounds read low 0.928 | locus YMR277W, strain FCP1, active compounds read low 0.924 | locus YNL006W, strain LST8, active compounds read low 0.961 | locus YNL161W, strain CBK1, active compounds read low 0.939 | locus YNL207W, strain RIO2, active compounds read low 0.929 | locus YNL222W, strain SSU72, active compounds read low 0.944 | locus YOL078W, strain AVO1, active compounds read low 0.927 | locus YOR119C, strain RIO1, active compounds read low 0.818 | locus YOR329C, strain SCD5, active compounds read low 0.962 | locus YPL204W, strain HRR25, active compounds read low 0.751 | locus YPL209C, strain IPL1, active compounds read low 0.958 | locus YPR025C, strain CCL1, active compounds read low 0.95 | locus YPR106W, strain ISR1, active compounds read low 0.978 | locus YPR111W, strain DBF20, active compounds read low 0.96 | strain NNK1, active compounds read low 0.969 | strain TSCII, active compounds read low 0.929
